In PMC7155171, “Probing the Open Global Health Chemical Diversity Library for Multistage-Active Starting Points for Next-Generation Antimalarials” (ACS Infectious Diseases, 2020):

Columns and labels:
[1] = test system: P. berghei liver stage (PbLuc); set-up: species or system HepG2-A16-CD81; P. berghei luciferase sporozoite infection of hepatocytes, liver stage luminescence; conditions: inhibitor; for PbLuc primary screen (10uM): inhibition % (n=1): 48 h
[2] = test system: HepG2-A16-CD81 hepatocytes; set-up: Uninfected hepatocyte viability, CellTiter-Glo luminescence; conditions: cytotoxicity primary screen, inhibitor

Q: Which results are given for `CN(Cc1ccc(F)c(F)c1)C(=O)CCC1=NC(=C2N=CN=N2)NO1` [DDD01062114]?
A: PbLuc primary screen (10uM): inhibition % (n=1) [1]: 55.4%; PbLuc primary screen (2uM): inhibition % (n=1) [1]: 6.397%; HepG2 toxicity primary screen (10uM): inhibition % (n=1) [2]: -43.56%

Q: With `COc1cc2c(cc1-c1nc3c[nH]n(C(C)C4CC4)c-3n1)OCO2` (stereo not drawn) [DDD01244142] as the compound, how does the “PbLuc primary screen (10uM): inhibition % (n=1)” value [1] read?
A: 34%

Q: What about the “PbLuc primary screen (2uM): inhibition % (n=1)” value [1] of the same compound?
A: 67.28%

Q: What about the “HepG2 toxicity primary screen (10uM): inhibition % (n=1)” value [2] of the same compound?
A: 4.82%

Q: How did the “PbLuc primary screen (10uM): inhibition % (n=1)” value [1] turn out when `CSc1cccc(NC(=O)Nc2c(O)c3ccccc3oc2=O)c1` [DDD01037688] was run?
A: 1.86%

Q: And the “PbLuc primary screen (2uM): inhibition % (n=1)” value [1]?
A: 28.0462%

Q: And the “HepG2 toxicity primary screen (10uM): inhibition % (n=1)” value [2]?
A: 4.45%

Q: Which results are given for `Cc1[nH]n(C2CCS(=O)(=O)C2)c(=O)c1Cc1ccc(Br)cc1` (stereo not drawn) [DDD01026979]?
A: PbLuc primary screen (10uM): inhibition % (n=1) [1]: 43.4%; PbLuc primary screen (2uM): inhibition % (n=1) [1]: 14.54%; HepG2 toxicity primary screen (10uM): inhibition % (n=1) [2]: -41.615%

Q: What does the source list for `Cn1cc(C(=O)N2CCCC(c3cc(=O)n(C)[nH]3)C2)cn1` (stereo not drawn) [DDD01060486]?
A: PbLuc primary screen (10uM): inhibition % (n=1) [1]: 19.6%; PbLuc primary screen (2uM): inhibition % (n=1) [1]: 27.39%; HepG2 toxicity primary screen (10uM): inhibition % (n=1) [2]: -21.6%

Q: Which “PbLuc primary screen (10uM): inhibition % (n=1)” value [1] does the source give for `Cc1[nH]n(-c2ccccc2)c2nc(C(C)(C)CN3CCN(C)CC3)nc1-2` [DDD01252143] here?
A: 8.08%

Q: And the “PbLuc primary screen (2uM): inhibition % (n=1)” value [1]?
A: 38.49%

Q: What about the “HepG2 toxicity primary screen (10uM): inhibition % (n=1)” value [2] of the same compound?
A: -2.13%

Q: How did the “PbLuc primary screen (10uM): inhibition % (n=1)” value [1] turn out when `CCc1nn2c(N)c(C#N)nnc2c1-c1ccc(OC)cc1` [DDD01035159] was run?
A: 22.9%

Q: What about the “PbLuc primary screen (2uM): inhibition % (n=1)” value [1] of the same compound?
A: 19.08%

Q: What about the “HepG2 toxicity primary screen (10uM): inhibition % (n=1)” value [2] of the same compound?
A: -3.73%

Q: With `Cc1[nH]n(C2CCCC2)c2nc(C(C)(C)CN3CCN(C)CC3)nc1-2` [DDD01248613] as the compound, how does the “PbLuc primary screen (10uM): inhibition % (n=1)” value [1] read?
A: 49.4%

Q: And the “PbLuc primary screen (2uM): inhibition % (n=1)” value [1]?
A: 34.18%

Q: And the “HepG2 toxicity primary screen (10uM): inhibition % (n=1)” value [2]?
A: -6.61%

Q: Which results are given for `Cc1cccc(C2N3CCC4(CC3)c3[nH]c5ccccc5c3CCN24)n1` (stereo not drawn) [DDD01058402]?
A: PbLuc primary screen (10uM): inhibition % (n=1) [1]: -19.7%; PbLuc primary screen (2uM): inhibition % (n=1) [1]: 38.22%; HepG2 toxicity primary screen (10uM): inhibition % (n=1) [2]: 8.06%

Q: With `CCc1c(C)[nH]c2cc(C3CCN(CCc4ccccc4)C3)nn2c1=O` (stereo not drawn) [DDD01060567] as the compound, how does the “PbLuc primary screen (10uM): inhibition % (n=1)” value [1] read?
A: 83.3%

Q: What about the “PbLuc primary screen (2uM): inhibition % (n=1)” value [1] of the same compound?
A: 20.31%

Q: What about the “HepG2 toxicity primary screen (10uM): inhibition % (n=1)” value [2] of the same compound?
A: -20.1%

Q: How did the “PbLuc primary screen (10uM): inhibition % (n=1)” value [1] turn out when `CCc1ccc(NC(=O)Nc2c(O)c3ccccc3oc2=O)cc1` [DDD01037337] was run?
A: -11.4%

Q: And the “PbLuc primary screen (2uM): inhibition % (n=1)” value [1]?
A: 49.69%

Q: What about the “HepG2 toxicity primary screen (10uM): inhibition % (n=1)” value [2] of the same compound?
A: 5.95%

Q: `Cn1nc(C2CCC2)c(-c2ccc3c(c2)OCO3)c1N` [DDD01074643] was tested. Which “PbLuc primary screen (10uM): inhibition % (n=1)” value [1] did it give?
A: 64.7%

Q: What about the “PbLuc primary screen (2uM): inhibition % (n=1)” value [1] of the same compound?
A: 14.0603%

Q: What about the “HepG2 toxicity primary screen (10uM): inhibition % (n=1)” value [2] of the same compound?
A: -42.27%
